About 6,200 (6.6%) of roughly 94,000 compounds were called active. Inconclusive results (about 31%) are left out. Calls come from the whole dose curve; as a rule, active = well fitted inhibition curve with a large enough effect; inconclusive = small, poorly fitted or top-dose-only effect; inactive = flat fitted curve, though single readings scatter. The full list was thinned out, with actives kept by preference.
Assay: Cytotoxic Profiling in HEK 293 Cell Line of Diverse Libraries Using Quantitative High-Throughput Screening; note: nearly all actives have a fitted effect of over 60% in size
Conditions: HEK 293 viability, ATP luminescence (CellTiter-Glo), 48-72 h; series mostly up to 115 µM; activity change, negative = cytotoxicity: at the top concentration
Summary of the method: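 Cytotoxicity was scored by loss of ATP-coupled luminescence (CellTiter-Glo) in HEK 293 cells. Compound treatment ran 48 or 72 hr at 37 degree Celsius, 5% CO2, 95% humidity.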
% is set by controls: 0 for no effect and ±100 for the full control effect; potency is the fitted concentration of half-maximal effect.

SMILES | Potency | activity change, negative = cytotoxicity | outcome
CC(=O)NCCC(=O)N1Cc2ccccc2CC2(CCCCN2CC2CCNC2)C1 (stereo not drawn) |  | -3.49% (inactive) | 
O=C(N[C@@H]1CN(c2ncccn2)C[C@H]1CO)c1ccco1 |  | -4.45% (inactive) | 
CCOc1ccc(CC(=O)N2C[C@@H](N)C[C@H]2C(=O)NC(C)C)cc1 |  | -7.1% (inactive) | 
CC1(C)[C@H](Cc2cc(-c3ccccc3)on2)C[C@@H]1NS(C)(=O)=O | 89.1 µM (active) |  | 
Cc1cccc(NC(=O)Cn2nc3n(c2=O)CCCC3)c1 |  | -3.69% (inactive) | 
O=C(NCCOc1ccccc1)c1nc2c(o1)CCN(CC1CCCCC1)CC2 | 100 µM (active) |  | 
CCOc1ccc(C(=O)N2CCC(n3cc(-c4nc(C)no4)nn3)C2)cc1 (stereo not drawn) | inactive |  | 
COc1ccc(C(=O)N2CCOC3(CCN(C(=O)CN)CC3)C2)cc1 |  |  | inactive
Cc1nn2c(c1-c1ccccc1-c1ccccc1)N(C(=O)CN1CCOCC1)CCC2 |  | -19.4% [at 172 µM] (inactive) | 
CC(=O)N1CCc2[nH]cnc2C12CCN(C(=O)c1ccc(C)c(C)c1)CC2 |  | -17.9% (inactive) | 
O=C(Nc1ccc(F)cc1)c1cn2cc(-c3ccc(C(F)(F)F)cc3)sc2n1 |  | -0.955% (inactive) | 
Cc1ccc(Cl)cc1NC(=O)N1C[C@@H](F)C[C@H]1C(=O)N1CCCCC1 |  | 0.438% (inactive) | 
O=C(c1cn2cc(-c3cccnc3)sc2n1)N1CCCCC1 |  | -5.61% (inactive) | 
O=C(c1ccc(C(F)(F)F)cc1)N1CCC2(C1)C(=NC1CCCC1)NC(=O)N2c1cccnc1 (stereo not drawn) |  | 4.18% (inactive) | 
O=C(Cn1nc2n(c1=O)CCCCC2)N1CCc2ccccc21 |  | 12.5% (inactive) | 
CC1Oc2ccc(NC(=O)c3ccc([N+](=O)[O-])cc3)cc2CN(Cc2ccccc2)C1=O (stereo not drawn) | 31.6 µM (active) |  | 
O=C(Nc1ccccc1Cl)N1CCC(Oc2ncccc2C(=O)N2CCCCC2)C1 (stereo not drawn) |  | -19.7% (inactive) | 
O=C(c1ccc(N2CC3CC(C2)[C@H]2CCCC(=O)N2C3)nc1)N1CCCCC1 (stereo partly drawn) |  | -4.66% (inactive) | 
CCc1nc2c(c(-c3ccc(OC)cc3)n1)CCN(CC1CCCCC1)CC2 |  | -20.6% (inactive) | 
CC1=C[C@@H](CN2CCOCC2)[C@H](C(C)C)C[C@H]1Cc1nnc(-c2ccc([N+](=O)[O-])cc2)o1 | 39.8 µM (active) |  | 
CCCN1C(=O)C(CC(=O)NC2CCCC2)Sc2ncccc21 (stereo not drawn) |  | 9.1% (inactive) | 
CN1c2cc(C(=O)N3CCC(C(N)=O)CC3)ccc2C(=O)N2CCCCC21 (stereo not drawn) |  | 4.63% (inactive) | 
CNC(=O)c1cc(C)nc2onc(C3CCN(C(=O)c4ccc(C)cc4)CC3)c12 |  | -0.605% (inactive) | 
O=C(NCc1cnn(Cc2ccccc2)c1)c1ccc2oc(-c3cccc(F)c3)nc2c1 | 7.08 µM (active) |  | 
CNC(=O)c1cc(C2CC2)nc2onc(C3CCN(C(=O)Nc4ccccc4)C3)c12 (stereo not drawn) |  | -12.7% (inactive) | 
COC(=O)CNC(=O)C1CCN(Cc2ccccc2-c2ccccc2F)CC1 |  | 0.145% (inactive) | 

SMILES | Potency | activity change, negative = cytotoxicity | outcome
Cc1cc2nc3n(c(=O)c2n1CC(=O)Nc1cc(F)cc(F)c1)CCCC3 |  | 12.9% (inactive) | 
CCN1c2cc(C(=O)Nc3ccc(F)c(Cl)c3)ccc2C(=O)N2CCCCC21 (stereo not drawn) | 39.8 µM (active) |  | 
COc1ccc(C(=O)N2CCCC(C(=O)N3CCCC(c4nc5ccncc5[nH]4)C3)C2)cc1 (stereo not drawn) |  |  | inactive
CC(C)Oc1ccc(CN2CCCC(COc3ccccc3C(=O)N3CCCC3)C2)cc1 (stereo not drawn) | 39.8 µM (active) |  | 
CN1C[C@H](NCc2nccn2C)CCC[C@@H](C(=O)NC2CC2)CC1=O |  | -8.8% [at 172 µM] (inactive) | 
COc1cccc(C(=O)N2CCc3nc(C(C)C)nc(-c4ccc(Cl)cc4)c3C2)c1 | 89.1 µM (active) |  | 
CCCOCCCNC(=O)c1c(C)noc1-c1ccccc1Cl |  | -16.3% (inactive) | 
COc1ccc(NC(=O)c2cc3c(N(C)Cc4ccccc4)nc(C)cn3n2)cc1F |  | -23.2% (inactive) | 
CCOc1ccc(NC(=O)Cn2nc3n(c2=O)CCN(Cc2ccccc2C)C3=O)cc1 |  | -10.7% (inactive) | 
Cc1c(C(=O)N2CCn3nc(CO)cc3C2)cnc2cc(=O)[nH]n12 |  | -28.9% (inactive) | 
O=C1CCN(Cc2ccc3c(c2)CCO3)CCOCCN1 |  | 4.17% (inactive) | 
CS(=O)(=O)N1CCCN(C(=O)CN2CCCCCC2)CCNC(=O)CC1c1ccccc1 (stereo not drawn) |  | -21.6% (inactive) | 
CCCNC(=O)N1CCOC[C@H](Oc2cccnc2)C1 |  | 2.59% [at 230 µM] (inactive) | 
COc1cccc(CN2CCOC3CCN(C(=O)c4cccnc4)CC3C2=O)c1 (stereo not drawn) |  | -13% [at 172 µM] (inactive) | 
COc1ccc(-c2noc(CN3CCCC(C(=O)c4cccnc4)C3)n2)c(OC)c1OC (stereo not drawn) |  | -24.8% (inactive) | 
COC(=O)N1CCC2(CC1)C(=NC1CCCC1)NC(=O)N2c1cc(F)cc(F)c1 |  | -4.97% (inactive) | 
CCc1cccc(NC(=O)N2[C@@H]3CC[C@H]2CC(NC(=O)c2ccc(F)cc2)C3)c1 (stereo partly drawn) | 39.8 µM (active) |  | 
COCCn1ccc2c(NC(=O)Cn3nc4c(cc3=O)CCCC4)cccc21 |  | -23.3% (inactive) | 
COc1ccc(-c2nnc3n2CCN(C(=O)c2cccc(OC)c2)C3)cc1 |  | -1.3% (inactive) | 
COc1ccc(-c2noc(-c3cccn3CC(=O)Nc3ccccc3)n2)cc1F |  | -1.07% (inactive) | 
CN(Cc1cccnc1)C1CN(C(=O)c2ccnn2C)C1 |  | -5.32% (inactive) | 
COc1ncc(CN2CCc3ncc(C(=O)Nc4ccccc4)n3CC2)cn1 |  | 3.76% [at 172 µM] (inactive) | 
CN(C)c1ccc(C(=O)N[C@H]2C[C@H]3C(=O)NC[C@@H](CCC(=O)N4CCc5ccccc54)N3C2)cc1 |  | -18.7% (inactive) | 
O=C(c1ccccc1Cl)N1CCCN(c2cc(-c3ccc(F)cc3)[nH]n2)CC1 | 44.7 µM (active) |  | 
O=C(c1ccccc1F)N1CCC2(CC1)C(=O)Nc1ccccc12 |  | -0.773% (inactive) | 
CN(C)C(=O)c1nc(-c2cccnc2)c2ccccn12 |  | 1.69% [at 172 µM] (inactive) | 

SMILES | Potency | activity change, negative = cytotoxicity | outcome
O=C(NC1CCCCC1)C1CN(C(=O)c2ccccc2F)CC12CCOCC2 (stereo not drawn) |  |  | inactive
C=CCNC(=O)C[C@@H]1CCN(C(=O)c2cccnc2)C[C@@H]1CC |  | 0.585% [at 172 µM] (inactive) | 
FC(F)(F)c1cccc(-c2cc(C3=CCOCC3)c3cncn3c2)c1 | 100 µM (active) |  | 
Cc1cc(C(=O)N2C[C@@H](COCC(N)=O)[C@H](c3ccncc3)C2)c(C)o1 |  | -13.7% (inactive) | 
CN1CCCN(C(=O)c2cc(F)ccc2F)c2ccccc21 |  | -29.6% (inactive) | 
CC(=O)N1CCCC2(C1)CN(C)c1ccc(C(=O)NC3CC3)cc12 (stereo not drawn) |  | 4.11% [at 172 µM] (inactive) | 
O=C(NCCc1cnccn1)c1coc(COc2cccc(C(F)(F)F)c2)n1 |  | -2.53% (inactive) | 
COc1ccc(Nc2ccnc(N3CCC(C(=O)N4CCN(C(C)=O)CC4)CC3)n2)cc1 |  | 4.42% (inactive) | 
COC(=O)[C@H]1CCCN1C(=O)[C@@H]1C[C@@H](NS(=O)(=O)c2cccs2)CCN1C(=O)COCC(=O)O |  | 2.93% (inactive) | 
O=C1CCN(C(=O)c2nccc3ccccc23)CCOCCN1 |  | -0.481% (inactive) | 
COc1ccc2nc([C@H]3CCN(Cc4ccc(NC(C)=O)cc4)C3)[nH]c2c1 |  |  | inactive
O=C(NCc1ccccc1)c1ccc2nc(-c3ccnc(Cl)c3)oc2c1 |  | -0.349% [at 172 µM] (inactive) | 
O=C1Nc2ccc(-c3ccsc3)cc2C(=O)N2CC[C@H](NS(=O)(=O)c3cccs3)[C@@H]12 |  | -3.25% (inactive) | 
O=C(Cc1cccc(F)c1)N1CC(CNC(=O)N2CCCC2)C2(CCOCC2)C1 (stereo not drawn) |  |  | inactive
O=C(NCc1cccnc1)C1CCCN(c2cnn(Cc3ccccc3)c(=O)c2)C1 (stereo not drawn) |  | -21.1% (inactive) | 
C=CCCCC(=O)Nc1ccc(NC(=O)C(C)(C)C)c(OC)c1 |  | -9.37% (inactive) | 
COc1ccc(CN2CCCC(c3[nH]ccc3C(N)=O)C2)cc1Cn1ccnc1 (stereo not drawn) |  | 2.51% (inactive) | 
CC(C)(Oc1nn(Cc2cccc(Cl)c2)c2ccccc12)C(=O)Nc1cccnc1 | 35.5 µM (active) |  | 
COc1ccc(CN2CCN3C(=O)N(c4ccccc4)C[C@H]3C2)cn1 |  | -19.4% [at 172 µM] (inactive) | 
CCn1cc(C(=O)N2C[C@@H](COCC3CC3)[C@H](c3ccccn3)C2)cn1 |  | -23.9% (inactive) | 
O=C(NCc1ccccc1)[C@@H]1Cc2nc[nH]c2CN1Cc1cccc(OC(F)(F)F)c1 | 70.8 µM (active) |  | 
COc1ccc(Cl)cc1S(=O)(=O)N1CCCC(CNC(=O)c2ccco2)C1 (stereo not drawn) |  | -23.9% (inactive) | 
CCn1cc(CN2CCOc3ccc(C(=O)NCc4ccccc4F)cc3C2)cn1 |  |  | inactive
Cc1occc1C(=O)N[C@@H]1CN(Cc2cccnc2)C[C@H]1CN(C)C |  | -0.747% (inactive) | 
CC(C)CN1CCOC[C@H](Oc2ccc(S(C)(=O)=O)cc2)C1 |  | -15.6% [at 172 µM] (inactive) | 
O=C(Nc1cccc(C(F)(F)F)c1)O[C@@H]1CO[C@H]2[C@@H]1OC[C@@H]2Nc1nccc(-c2ccc3c(c2)OCO3)n1 | 50.1 µM (active) |  | 

SMILES | Potency | activity change, negative = cytotoxicity | outcome
Cc1cccc2c(C3CCN(S(=O)(=O)c4cc(Cl)cc(Cl)c4)CC3)c[nH]c12 | 25.1 µM (active) |  | 
Cc1cccc(-c2cnc3n[nH]c(-c4ccc5c(c4)OCO5)c3n2)c1 | 70.8 µM (active) |  | 
COc1cccc(-c2ccc(CN3CCCC3C(=O)NC3CCCCC3)cc2)c1 (stereo not drawn) | 44.7 µM (active) |  | 
O=C(C1CCN(Cc2ccccc2-c2ccccc2F)CC1)N1CCC(c2ccccc2)CC1 | 25.1 µM (active) |  | 
CC1=C[C@@H](CNC2CCN(C)CC2)[C@H](C(C)C)C[C@H]1Cc1nc2ccccc2[nH]1 | 28.2 µM (active) |  | 
COc1ccc(CNC(=O)c2ccc3c(c2)N(C)C2CCCCN2C3=O)c(OC)c1 (stereo not drawn) |  | 1.55% (inactive) | 
COc1ccccc1C(=O)N1CCC2(CCC(=O)N(Cc3ccccc3)CC2)CC1 |  | 9.71% (inactive) | 
CCCN1C(=O)[C@H]2CC[C@@H]1CN(C(=O)c1nc(-c3ccccc3)[nH]c1C)C2 |  | 1.99% (inactive) | 
CCc1nc2c(=O)n(CC(=O)NCc3cc(C)ccc3C)nc(C)c2s1 |  | -19.2% (inactive) | 
Cc1ccc(N2CC(c3noc(-c4cc(Cl)ccc4F)n3)CC2=O)cc1 (stereo not drawn) |  | -2.57% (inactive) | 
CC1=C[C@@H](CC#N)[C@H](C(C)C)C[C@H]1CC(=O)N1CCN(C)CC1 |  | -28.2% [at 172 µM] (inactive) | 
CC(C)CN1CC2(CCN(C(=O)c3conc3-c3ccccc3)CC2)CC1=O |  | 3.69% (inactive) | 
O=C(c1cccs1)C1CCCN(C(=O)COc2ccc(F)cc2F)C1 (stereo not drawn) |  | -46.5% (inactive) | 
CC(=O)NC1CN(c2ccnc3ccnn23)C1 |  | -10.6% [at 172 µM] (inactive) | 
CC(=O)N1CCC(C(=O)NCC2CCN(c3cc(-c4ccc(C)cc4)[nH]n3)CC2)CC1 |  |  | inactive
Cc1cnc(-c2cccnc2)n1C1CCN(S(=O)(=O)c2cccc(F)c2)CC1 |  |  | inactive
O=C(c1cccc(N2CCNC2=O)c1)N1CC(=O)N(C2CCCCC2)CC(OCc2ccccc2)C1 (stereo not drawn) |  | 21.7% (inactive) | 
Cc1ccccc1CN1CCc2ncc(C(=O)NCCOc3ccccc3)n2CC1 | 79.4 µM (active) |  | 
COc1ccc(CNC(=O)NCC(=O)N2CCCCCCNC(=O)CC2c2ccccc2)cc1 (stereo not drawn) |  |  | inactive
O=C(NCCCc1ccccc1)C1CCCN1c1nccc(Nc2ccccc2F)n1 (stereo not drawn) | 44.7 µM (active) |  | 
Cc1ccc(C(=O)N2CCCC(C(=O)NCc3ccccc3)CCNC(=O)CC2)s1 (stereo not drawn) |  | -11.4% (inactive) | 
COc1ccccc1-c1cc(C(=O)NC2CCCCC2)c2cnn(C)c2n1 |  | -26.6% (inactive) | 
CC(C)c1nnc(C2CN(C(=O)c3ccc4ccccc4n3)CC23CCOCC3)o1 (stereo not drawn) |  | -0.559% (inactive) | 
O=C(N[C@@H]1C[C@H](Cn2cc(-c3cccnc3)nn2)[C@@H](O)[C@H]1O)c1ccccc1 |  | 4.8% (inactive) | 
CC1(C)[C@H](Cc2cc(-c3ccccc3)on2)C[C@@H]1NCC1CC1 | 100 µM (active) |  | 

Source: PubChem BioAssay AID1345083 (National Center for Advancing Translational Sciences (NCATS), 2018)
